High-throughput results as filed in PubChem.
ST2 IL33 inh – inhibitors of human ST2 (IL1RL1) binding to IL-33; AID 1259354; Q01638; 2.3% of 78,000 active; inhibition, % for hits at 17 µM; AlphaLISA ST2-Fc/biotin-IL-33 interaction, 1 h; in the data active = inhibition above about 30%
Target sequence (Q01638 whole entry, looked up): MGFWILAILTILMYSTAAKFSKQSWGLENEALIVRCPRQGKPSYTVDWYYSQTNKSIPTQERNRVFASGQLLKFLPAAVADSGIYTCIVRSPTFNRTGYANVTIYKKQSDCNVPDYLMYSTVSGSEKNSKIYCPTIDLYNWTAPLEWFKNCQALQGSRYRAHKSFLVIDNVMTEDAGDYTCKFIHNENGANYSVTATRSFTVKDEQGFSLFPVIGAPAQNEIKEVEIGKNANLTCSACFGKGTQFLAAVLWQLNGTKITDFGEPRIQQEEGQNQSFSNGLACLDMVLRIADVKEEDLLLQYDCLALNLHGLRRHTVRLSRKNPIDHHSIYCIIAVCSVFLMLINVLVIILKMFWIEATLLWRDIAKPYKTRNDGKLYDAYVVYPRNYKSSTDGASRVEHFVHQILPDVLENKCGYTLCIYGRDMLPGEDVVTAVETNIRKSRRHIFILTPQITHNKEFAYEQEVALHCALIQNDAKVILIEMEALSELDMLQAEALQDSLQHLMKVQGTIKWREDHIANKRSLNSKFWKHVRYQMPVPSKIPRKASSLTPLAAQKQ
* marks the source's active call; other numbers are inactive results; i = inactive; ! = repeats disagree. The entries come from a sample that favours hits as a whole.

SMILES	ST2 IL33 inh
Cc1ccc(Cl)cc1N=Cc1nc(-c2ccccc2)oc1O	i
COc1ccc(C)cc1NS(=O)(=O)c1ccc(OC)c(OC)c1	i
COc1ccc(Cn2c(SC)nc3c(sc4ccccc43)c2=O)cc1	i
CCN(CC)CCCNC(=O)c1cc(-c2ccc(F)cc2)on1	i
CCCn1cc(CNC(=O)C2CCOC2)cn1 (configuration not stated)	i
CCCOc1ccc(C(=O)Nc2cc(Cl)ccc2Cl)cc1	i
O=[N+]([O-])c1cc2c(cc1C=Nc1ccc(O)c(-c3nc4ccccc4o3)c1)OCO2	35.0%*
COc1ccc(CCC(=O)NCc2ccncc2)cc1	i
c1ccc2c3c([nH]c2c1)CN(Cc1ccc2c(c1)OCO2)CC3	i
O=C(Nc1nnc(-c2ccc(F)cc2)s1)c1cccc(Cl)c1	i
CCCc1nnc(NC(=O)c2ccccc2OCC)s1	i
O=S(=O)(Nc1ccc(F)c(Cl)c1)c1cccs1	i
Cc1cccc(NS(=O)(=O)c2ccc(F)cc2)c1	i
O=C1CC(NCc2ccc3c(c2)OCO3)C(=O)N1c1ccccc1 (configuration not stated)	i
CCOc1ccc(S(=O)(=O)Nc2ccc(I)cc2)cc1	i
CCN1/C(=C/C=c2/sc3nc4ccccc4n3c2=O)C=Cc2ccccc21	43.0%*
CCOc1ccccc1NC(=O)c1ccc(N(Cc2ccccc2Cl)S(C)(=O)=O)cc1	i
CCOc1ccccc1NC(=O)C(Cc1ccccc1)NS(=O)(=O)c1cccs1 (configuration not stated)	i
O=[N+]([O-])c1cc2c(cc1C=Nc1ccc(O)c(-c3nc4ccccc4[nH]3)c1)OCO2	30.0%*
Cc1ccccc1OCC(=O)Nc1ccc(NC(=O)c2ccco2)c(Cl)c1	i
O=[N+]([O-])c1cccc(CN2CCCCCC2)c1	i
COc1ccccc1N1CCN([C@@H]2[C@H](O)[C@H](CO)O[C@@H]2CNC(=O)c2cccc(F)c2)CC1	i
O=C1c2cccc([N+](=O)[O-])c2C(=O)N1CN1CCCCC1	i
CC1CC(C)CN(S(=O)(=O)c2ccc(Cl)cc2)C1 (configuration not stated)	i
O=C(CN1CCN(Cc2ccccc2F)C1=O)NCc1ccccc1Cl	i
SMILES	ST2 IL33 inh
CC(C)c1ccc(NS(=O)(=O)c2ccc3[nH]cc(C(=O)NCc4cccnc4)c(=O)c3c2)cc1	i
COc1ccc(N=Cc2c(O)n(-c3ccccc3OC)c(=O)c3ccccc23)c(OC)c1	31.0%*
Fc1cccc(-c2nccn2CCCc2ccncc2)c1F	i
Cc1ccccc1C1=N/C(=C\C=C\c2ccccc2)C(=O)O1	42.0%*
COc1ccc(-c2csc(/C(C#N)=C\Nc3cccc(C(F)(F)F)c3)n2)cc1OC	i
Cc1ccc(CNS(=O)(=O)c2cccc3nsnc23)o1	i
COc1ccccc1-c1ccc2ccccc2n1	i
CCCOCCOC(=O)C1=C(C)NC2=C(C(=O)C(C(=O)OC)C(C)C2)C1c1ccc(Cl)cc1 (configuration not stated)	i
CCCCOC(=O)C1=C(C)Nc2nnnn2C1c1ccc(OC)cc1OC (configuration not stated)	i
Oc1oc(-c2ccccc2)nc1C=Nc1cccc(F)c1	i
Cc1nn(C(=O)c2ccnn2C)c(C)c1Cl	i
Cc1ccc(C)c(S(=O)(=O)N=C2C=C(Br)C(=O)c3ccccc32)c1	34.0%*
Cc1ccc(C(=O)Nc2nc(-c3ccccc3)cs2)c(Cl)c1	i
Oc1oc(-c2ccc(Cl)cc2)nc1C=Nc1cccc(F)c1	31.0%*
CCOC(=O)c1cccnc1-c1cc(OC)ccc1F	i
COc1ccccc1NS(=O)(=O)c1ccc(C)c([N+](=O)[O-])c1	i
Cc1c(NC(=O)C2CC2)cccc1[N+](=O)[O-]	i
O=C1NC(=O)c2cc(Nc3ccccc3)c(Nc3ccccc3)cc21	i
CCOc1ccc(NC(=O)C(Cc2ccccc2)N2C(=O)c3ccccc3C2=O)cc1 (configuration not stated)	i
COc1ccc(-c2cc(N3CCN(S(=O)(=O)c4ccc(C)cc4C)CC3)ncn2)cc1	i
CCOc1ccc(C2C(C(=O)OC3CCCCC3)=C(C)Nc3ncnn32)cc1 (configuration not stated)	i
CC1=C(C(N)=O)C(c2ccc(O)cc2)n2nc(SCc3ccccc3)nc2N1 (configuration not stated)	i
CC1=NC(Nc2nc(C)c3ccccc3n2)=NC(C)(C)C1	36.0%*
O=[N+]([O-])c1ccc(Cl)c(N=Cc2ccc(Br)c([N+](=O)[O-])c2)c1	i
CCOC(=O)C1(Cc2cccc(Cl)c2)CCCN(C(=O)c2cc(C)nc(C)n2)C1 (configuration not stated)	i
SMILES	ST2 IL33 inh
N#C/C(=C/c1ccccc1Cl)c1nc(-c2ccccc2)cs1	65.0%*
CC(C)NC(=O)N1CCC[C@@H](O)[C@H](NC(=O)c2ccc(OCc3ccccc3)cc2)C1	i
Cc1oc(C(C)C)cc1C(=O)N1CCN(C)C2(CCN(C)CC2)C1	i
O=C(O)c1[nH]c2ccccc2c1CC(=O)N1CCN(C(=O)c2ccco2)CC1	i
Cc1nn(CCNS(=O)(=O)NCc2ccccc2)c(C)c1Cl	i
c1cc(Nc2cccc3nccnc23)c2nccnc2c1	40.0%*
Cc1ccc(CCN2CC(C(=O)NC3CCCCC3C)CC2=O)cc1 (configuration not stated)	i
COc1ccccc1/C=C1\N=C(c2cccc(I)c2)OC1=O	i
Cn1c(=O)c2c(nc(CN3CCN(c4ccc(F)cc4)CC3)n2CC(N)=O)n(C)c1=O	i
COc1ccc(C(=O)NC[C@H]2O[C@@H](CO)[C@@H](O)[C@H]2N2CCN(c3ccccn3)CC2)cc1	i
CCc1ccccc1NC(=O)c1ccccc1[N+](=O)[O-]	i
CC(=O)Oc1ccc2c(=O)c(-c3ccc4c(c3)OCCCO4)coc2c1	i
CC(C)c1ccc(S(=O)(=O)N=C2C=CC(=O)c3ccccc32)cc1	45.0%*
Oc1cc(O)cc(/C=C/c2ccc(O)c(O)c2)c1	33.0%*
CCCS(=O)(=O)N1CCCC(C(=O)NCCCN2CCN(C)CC2)C1 (configuration not stated)	i
CCOc1ccccc1NC(=O)c1ccccc1C	i
Cc1cc(NC(=O)CS(=O)(=O)c2cn(Cc3ccccc3C)c3ccccc23)no1	i
Cc1ccccc1NC(=O)c1ccco1	i
CC(C)(C)C1CCc2onc(C(=O)NCc3ccc(Cl)cc3)c2C1 (configuration not stated)	i
Cc1cc(C)c2ccc(NN)nc2c1O	34.0%*
CN(C)c1ccc(CN2CCc3ccccc3C2)cc1	31.0%*
CCOC=NC1=C(C#N)C(c2ccccc2)C2=C(CC(C)(C)CC2=O)O1 (configuration not stated)	59.0%*
CN(C)c1nc2ncnc(SCC(=O)Nc3ccccc3)c2s1	i
O=C(Cc1ccccn1)NCc1nc(-c2cccc(F)c2)c(-c2ccccn2)[nH]1	i
COc1ccc(-n2c(N)c(C#N)c3nc4ccccc4nc32)c(OC)c1	32.0%*
C=CCn1c(=O)c(C(=O)Nc2cccc(Cl)c2Cl)c(O)c2ccccc21	i
CCCCC(=O)Nc1cc(Cl)ccc1OCc1cc(=O)n2oc(C)cc2n1	i
COC(=O)c1c[nH]n2c(=O)c(Cc3cccc(C)c3)c(C)nc12	i
